Results reported in PubChem BioAssay AID687016 (The Scripps Research Institute Molecular Screening Center, 2013).
Among all 370,000 compounds or so, about 2,800 (0.76%) were called active. This is one part of a sample in which actives are shown more often than they occur. Unmarked numbers belong to inactive results. Cut-off read from the data, not from the text of the source: active = inhibition above about 21%; inactive = the rest.

Each compound was assayed against E3 ubiquitin-protein ligase UHRF1 (Homo sapiens) (UniProt Q96T88) (assay: blockers of UHRF1 binding to methyl-oligo – biochemical, TR-FRET, human UHRF1, single concentration, counter-screen for MBD2 inhibitor project, primary screen (AID 687016;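 note: UHRF1 SRA domain binding a hemimethylated CpG hairpin DNA probe; 0% = median of test compound wells and 100% = reference inhibitor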)). Conditions: UHRF1 binding to methylated oligo, at 4.4 µM, hits give high values.
E3 ubiquitin-protein ligase UHRF1 (Homo sapiens), sequence (Q96T88 whole entry, looked up, the tested form may be a part): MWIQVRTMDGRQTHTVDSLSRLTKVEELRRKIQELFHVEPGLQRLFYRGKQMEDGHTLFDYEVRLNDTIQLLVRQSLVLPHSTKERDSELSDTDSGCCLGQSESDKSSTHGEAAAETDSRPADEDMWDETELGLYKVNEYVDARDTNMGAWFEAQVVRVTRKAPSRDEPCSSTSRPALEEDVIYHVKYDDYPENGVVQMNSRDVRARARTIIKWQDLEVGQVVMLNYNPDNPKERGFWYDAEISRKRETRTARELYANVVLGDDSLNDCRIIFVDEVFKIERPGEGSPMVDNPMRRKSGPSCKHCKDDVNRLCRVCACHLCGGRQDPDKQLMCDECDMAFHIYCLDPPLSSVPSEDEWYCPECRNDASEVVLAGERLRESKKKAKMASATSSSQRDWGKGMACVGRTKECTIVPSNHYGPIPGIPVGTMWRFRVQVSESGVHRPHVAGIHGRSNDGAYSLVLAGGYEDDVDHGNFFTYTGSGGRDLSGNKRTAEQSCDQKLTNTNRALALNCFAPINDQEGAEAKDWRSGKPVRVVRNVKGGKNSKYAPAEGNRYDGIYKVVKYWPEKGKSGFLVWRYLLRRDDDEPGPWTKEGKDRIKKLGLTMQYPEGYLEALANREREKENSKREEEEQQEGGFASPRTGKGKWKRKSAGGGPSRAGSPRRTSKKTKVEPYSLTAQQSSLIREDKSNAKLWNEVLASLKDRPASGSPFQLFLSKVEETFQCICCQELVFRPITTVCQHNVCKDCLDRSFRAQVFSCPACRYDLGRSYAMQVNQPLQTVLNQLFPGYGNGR

Question: `CCCCC(=O)N[C@@H]1CC[C@@]23CCCN2C(=O)CCC[C@H]3[C@H]1C` was tested. Which inhibition did it give?
Answer: -2.76%

Question: For `Cc1cccc(NC(=O)C2CCCN2S(=O)(=O)c2ccc(F)cc2)c1C` (stereo not drawn), which inhibition is on record?
Answer: 42.7% (active)

Question: `C#CCN([C@H](C(=O)OC)C(C)CC)S(=O)(=O)c1ccccc1Br` (stereo partly drawn) was tested. Which inhibition did it give?
Answer: -1.76%

Question: `Cc1cccc(NC(=O)C2CCCN(C(=O)Nc3ccc(F)cc3)C2)c1C` (stereo not drawn) was tested. Which inhibition did it give?
Answer: 10.2%

Question: How did the inhibition turn out when `Cc1cc2c(c(=O)n1C)C(C(C)C)C(C#N)=C(N)O2` (stereo not drawn) was run?
Answer: 0.11%

Question: How did the inhibition turn out when `Cc1cc(C)c(C#N)c(SCC(=O)NN2CC(=O)N(c3ccccc3F)CC2=O)n1` was run?
Answer: 1.74%

Question: `Cc1cc(C)n2ncc(C(=O)Nc3ccc4c(c3)OCCO4)c2n1` was tested. Which inhibition did it give?
Answer: -6.73%

Question: With `O=S1(=O)c2ccc(N3CCN(Cc4ccccc4F)CC3)cc2Oc2ccccc2CN1Cc1cn(Cc2ccc(Cl)cc2)nn1` as the compound, how does the inhibition read?
Answer: 3.23%

Question: `COC(=O)c1cccc(Cn2ccc3ccc(-c4ccc5ccn(C(=O)C6CCCCC6)c5c4)cc32)c1` was tested. Which inhibition did it give?
Answer: -1.71%

Question: Which inhibition does the source give for `Cc1ccc(NC(=S)NNC(=O)CSc2nnc(SCc3ccccc3Cl)s2)cc1` here?
Answer: -10.8%

Question: Which inhibition does the source give for `CC1(C)Cc2c(C#N)c(SCc3nc4ccccc4[nH]3)nc(N3CCOCC3)c2CO1` here?
Answer: 25.8% (active)

Question: How did the inhibition turn out when `CCN(CC)CCCNC(=O)Cn1cnc2sc(C)c(S(=O)(=O)N3CCN(c4ncccn4)CC3)c2c1=O` was run?
Answer: 31.2% (active)

Question: With `Cc1ccc(NC(=O)Cn2sc3ccccc3c2=O)cc1` as the compound, how does the inhibition read?
Answer: -0.79%

Question: With `COc1ccccc1CCNC(=O)C1CCN(c2nc(C)cc(C)n2)CC1` as the compound, how does the inhibition read?
Answer: 2.65%

Question: How did the inhibition turn out when `CCCCN1CCN(C(=O)c2ccc3c(c2)NC(=O)C(C)(C)O3)CC1` was run?
Answer: 0.61%

Question: How did the inhibition turn out when `COc1ccc(OC)c(S(=O)(=O)Nc2cccc(-c3ccc4nncn4n3)c2)c1` was run?
Answer: -0.61%

Question: For `Cc1cc(C)cc(OCC(=O)NNC(=O)CCN2C(=O)c3ccccc3C2=O)c1`, which inhibition is on record?
Answer: -0.19%

Question: `Cc1cc(C(=O)OCC(=O)N2C(C)CCCC2C)c2ccccc2n1` (stereo not drawn) was tested. Which inhibition did it give?
Answer: 1.46%

Question: For `CC(C)c1ccc(C(=O)OC2CCOC2=O)cc1` (stereo not drawn), which inhibition is on record?
Answer: 0.68%

Question: How did the inhibition turn out when `O=C(NCCCc1ccccc1)C(=O)c1c[nH]c2ccccc12` was run?
Answer: -1.59%

Question: With `c1csc(-c2nnc(SCc3nc4ccccc4[nH]3)o2)c1` as the compound, how does the inhibition read?
Answer: -2.92%

Question: With `N#CCC[C@H]1CC[C@]2(CCCN(Cc3ccc(Cl)cc3)C2)O1` as the compound, how does the inhibition read?
Answer: 3.52%

Question: `OC(C#CCN1CCOCC1)(c1ccccc1)C1CCCCC1` (stereo not drawn) was tested. Which inhibition did it give?
Answer: 1.93%

Question: With `CC(C)(C)Cc1c(C2CCCCC2)nc2ccc(Br)cn12` as the compound, how does the inhibition read?
Answer: 0.2%

Question: With `OCC(CO)(CO)NCc1ccc(-c2ccccc2)cc1` as the compound, how does the inhibition read?
Answer: 24.9% (active)

Question: With `CCc1cccc(OC2OC(CO)C(O)C(O)C2NC(C)=O)c1` (stereo not drawn) as the compound, how does the inhibition read?
Answer: 1.52%

Question: Which inhibition does the source give for `O=C(CC(n1cncn1)C(Cl)(Cl)Cl)c1ccc([N+](=O)[O-])cc1` (stereo not drawn) here?
Answer: 0.74%

Question: `O=C(CN1CCCCC1)NC(=O)Nc1ccccc1F` was tested. Which inhibition did it give?
Answer: -2.79%

Question: With `CC(C)(COC(=O)Nc1ccccc1)COC(=O)Nc1ccccc1` as the compound, how does the inhibition read?
Answer: -1.28%

Question: For `CC(=O)Nc1ccc(OC[C@@H](O)CN2CCC(C(O)(c3ccccc3)c3ccccc3)CC2)cc1`, which inhibition is on record?
Answer: 1.32%

Question: Which inhibition does the source give for `CC(C)(C)OC(=O)NCc1cc(F)ccc1/C=C/S(=O)(=O)NCCc1ccccc1` here?
Answer: 0.11%

Question: Which inhibition does the source give for `COC(=O)[C@H](C(C)C)N(CCc1cn(Cc2ccccc2)nn1)S(=O)(=O)c1ccc(F)cc1Br` here?
Answer: -0.16%

Question: With `Fc1ccc(Br)cc1/C=N/n1cnnc1` as the compound, how does the inhibition read?
Answer: -0.98%

Question: For `Cc1ccc(-c2nn(-c3ccc(F)cc3)cc2C(=O)NCC(c2cccs2)N2CCOCC2)cc1` (stereo not drawn), which inhibition is on record?
Answer: -1.94%

Question: For `C[C@@H](NC(=O)c1ccccc1OCC(=O)Nc1ccc(I)cc1)C(=O)N(C)Cc1ccccc1`, which inhibition is on record?
Answer: 0.7%

Question: How did the inhibition turn out when `CCn1c(=O)n2n(c1=O)[C@@]1(C=C3CCCC[C@H]32)N=C(NC(=O)c2ccccc2)N(Cc2ccccc2)[C@H]1Cc1ccccc1` was run?
Answer: 1.35%

Question: Which inhibition does the source give for `C=CC1=C(C(=O)O)N2C(=O)[C@@H](NC(=O)/C(=N/OCC(=O)O)c3csc(N)n3)[C@H]2SC1` here?
Answer: 93.7% (active)

Question: Which inhibition does the source give for `O=C1C=C(c2cccc(Cl)c2O)C[C@@H](c2ccc(F)cc2)C1` here?
Answer: 21% (active)

Question: For `Cc1ccccc1CSc1nnc(CCCCCNC(=O)OC(C)(C)C)o1`, which inhibition is on record?
Answer: 0.59%

Question: With `C[C@H]1[C@H](NC(=O)c2cccc(N(C)C)c2)CC[C@@]23CCCN2C(=O)CCC[C@@H]13` as the compound, how does the inhibition read?
Answer: 0.44%

Question: For `Cc1cc2c(c(=O)n1Cc1ccco1)C(c1ccccc1)C(C#N)=C(N)O2` (stereo not drawn), which inhibition is on record?
Answer: 32.8% (active)

Question: How did the inhibition turn out when `O=C(COC(=O)Cc1ccc([N+](=O)[O-])cc1)NC1CCCCCC1` was run?
Answer: 45.9% (active)

Question: How did the inhibition turn out when `OCc1ccc(-c2ccccc2)c(-c2ccccc2)c1` was run?
Answer: -1.66%

Question: Which inhibition does the source give for `C[C@@H]1CN([C@@H](C)CO)S(=O)(=O)c2ccc(C#Cc3cccc(F)c3)cc2O[C@H]1CN(C)S(=O)(=O)c1cn(C)cn1` here?
Answer: 21.5% (active)

Question: With `Cc1ccc(NC(=O)OCc2cncs2)cc1` as the compound, how does the inhibition read?
Answer: 49.5% (active)

Question: `COc1ccc(C(=O)N2CCC(C(=O)Nc3ccc(C)cc3)CC2)cc1` was tested. Which inhibition did it give?
Answer: 98.2% (active)

Question: For `O=C(Nc1ccc(Cl)cc1)OCc1cc(-c2ccccc2)on1`, which inhibition is on record?
Answer: 2.42%

Question: For `COc1ccc(C(=O)CSc2nnc(-c3cnccn3)n2-c2ccc(C)cc2)cc1`, which inhibition is on record?
Answer: 0.05%

Question: With `O=C(CSc1nnc(COc2ccccc2)n1-c1ccc(Cl)cc1)Nc1ccc2c(c1)OCO2` as the compound, how does the inhibition read?
Answer: 1.16%

Question: Which inhibition does the source give for `CNS(=O)(=O)c1cccc(C(=O)OCC(=O)N2c3ccccc3NC(=O)C2(C)C)c1` here?
Answer: 5.39%

Question: With `CCOC(=O)C1=C(C)NC2=C(C(=O)CC(C)(C)C2)C1c1ccc2c(c1)OCO2` (stereo not drawn) as the compound, how does the inhibition read?
Answer: 3.68%

Question: Which inhibition does the source give for `Cc1ccc(S(=O)(=O)NC(C)C(=O)NCc2ccc(Cl)cc2)cc1` (stereo not drawn) here?
Answer: 0.66%

Question: For `COC(=O)[C@]1(C#N)CC(=O)N(CC2CCCCC2)[C@@H]1c1ccccc1`, which inhibition is on record?
Answer: 5.42%

Question: For `CC(C)CNC(=O)OCc1cn(Cc2ccc(F)cc2)nn1`, which inhibition is on record?
Answer: 3.53%

Question: For `COc1ccc(-n2c(COc3ccc(C)cc3)nnc2SCC(=O)Nc2ccc(Oc3ccccc3)cc2)cc1`, which inhibition is on record?
Answer: -5.28%

Question: For `CCN(CC)C(=O)C(=O)c1cn(CC(=O)NCc2ccc3c(c2)OCO3)c2ccccc12`, which inhibition is on record?
Answer: 1.9%

Question: How did the inhibition turn out when `CCc1nc2ccccc2n(CCOCCOCCn2c(=O)c(CC)nc3ccccc32)c1=O` was run?
Answer: 0.72%

Question: For `O=C(Nc1nc(-c2ccco2)c(-c2ccco2)s1)c1ccco1`, which inhibition is on record?
Answer: 51.4% (active)

Question: With `CCCCN1C(=O)C(CC(=O)NCc2cccs2)CC(C(=O)N2CCCCCC2)=C1C` (stereo not drawn) as the compound, how does the inhibition read?
Answer: -0.83%

Question: `COc1ccc2c(c1)CN1CN(CCc3ccccc3)S(=O)(=O)CC21` (stereo not drawn) was tested. Which inhibition did it give?
Answer: -5.7%

Question: Which inhibition does the source give for `NC1=CC(=O)C(=O)c2cccnc21` here?
Answer: 21.7% (active)

Question: With `COc1ccc(Cn2c(=O)cc(C)[nH]c2=S)cc1` as the compound, how does the inhibition read?
Answer: 48.1% (active)

Question: Which inhibition does the source give for `COC(=O)c1ccc2nc(-c3ccccc3)c(Cc3ccc(OC)cc3C)n2c1` here?
Answer: 22.1% (active)

Question: `O=C(CSc1nc2ccccc2nc1N1CCCCC1)N1CCN(S(=O)(=O)c2cccc([N+](=O)[O-])c2)CC1` was tested. Which inhibition did it give?
Answer: -2.11%

Question: How did the inhibition turn out when `Oc1ccc(/C=C/c2c(F)cccc2F)c2cccnc12` was run?
Answer: -8.09%

Question: For `COc1ccc(-n2c(SCC(=O)Nc3ccccc3-c3ccccc3)nnc2-c2cccnc2)cc1`, which inhibition is on record?
Answer: 1.25%

Question: With `C=C(C)C#CC(Cc1ccccc1)N(CC1CC1)/C(N)=N/C(=O)OCc1ccccc1` (stereo not drawn) as the compound, how does the inhibition read?
Answer: -3.18%

Question: How did the inhibition turn out when `Cc1ccc(S(=O)(=O)NCCC(=O)NNC(=O)C2COc3ccccc3O2)cc1` (stereo not drawn) was run?
Answer: -3.3%

Question: For `CC(=O)OC12CCCN(C1)/C(=C/c1ccncc1)C2` (stereo not drawn), which inhibition is on record?
Answer: 3.27%

Question: `O=S1(=O)c2c(NCc3ccco3)cccc2Oc2ccccc2CN1Cc1cn(Cc2cccc(C(F)(F)F)c2)nn1` was tested. Which inhibition did it give?
Answer: 3.97%

Question: How did the inhibition turn out when `Cc1nc2ccc(C(=O)N3CCN(C(=O)C(C)(C)C)CC3)cc2n1C1CCCC1` was run?
Answer: 0.45%

Question: `CC(C)(C)N(Cc1ccccc1)C(=O)c1ccncc1` was tested. Which inhibition did it give?
Answer: 1.02%

Question: Which inhibition does the source give for `COCC(=O)N1CCCC(C(=O)c2ccc(C(F)(F)F)cc2)C1` (stereo not drawn) here?
Answer: 2.82%

Question: Which inhibition does the source give for `Cc1ccc(C2=CCN(C)C(=O)N2c2ccc(Cl)cc2)cc1` here?
Answer: -4.14%

Question: How did the inhibition turn out when `O=C(Nc1cccc(Cl)c1)OC1CC2CC1[C@H]1CCCCN1[C@H]2Cc1ccccc1` (stereo partly drawn) was run?
Answer: 0.5%

Question: With `COc1ccc(N2CCN(C(=O)CNC(=O)c3ccc(C(C)(C)C)cc3)CC2)cc1` as the compound, how does the inhibition read?
Answer: -2.46%

Question: How did the inhibition turn out when `COc1ccc(-n2c(SCC(=O)Nc3ccc4c(c3)OCCO4)nnc2-c2ccc(Cl)cc2)cc1` was run?
Answer: 2.21%

Question: For `C=CCn1c(SCC(N)=O)nnc1-c1ccccc1OC`, which inhibition is on record?
Answer: -0.8%

Question: With `COC(=O)[C@]12C[C@H](CC(=O)NCCCN3CCCC3=O)C(=O)N(CCc3ccc(OC)c(OC)c3)C1=C[C@H](COCc1ccccc1)O[C@@H]2C` as the compound, how does the inhibition read?
Answer: -1.34%

Question: `O=C(CN1CCCCCC1)Nc1c(Cl)cc(Cl)cc1Cl` was tested. Which inhibition did it give?
Answer: -0.79%

Question: How did the inhibition turn out when `COc1ccc(CCNC(=O)CCn2c(=O)c3ccccc3n(CC(=O)NCC3CCCO3)c2=O)cc1OC` (stereo not drawn) was run?
Answer: 2.05%

Question: How did the inhibition turn out when `CCS(=O)(=O)Nc1cc(C(=O)OC)ccc1C(=O)OC` was run?
Answer: -4.74%

Question: Which inhibition does the source give for `CCN(CC(=O)Nc1ccc(NC(C)=O)cc1)C(=O)C1CC(=O)N(Cc2ccc(C)cc2)C1` (stereo not drawn) here?
Answer: 21.3% (active)

Question: For `S=C(NC1CCCCC1)NN1CCOCC1`, which inhibition is on record?
Answer: 32.8% (active)

Question: `COc1ccc(C(=O)OCC(=O)c2ccc(C)c(S(=O)(=O)N3CCOCC3)c2)cc1OC` was tested. Which inhibition did it give?
Answer: -0.9%

Question: How did the inhibition turn out when `O=C1CCC2(CCC(c3ccc(Cl)cc3)CC2)N1CCO` (stereo not drawn) was run?
Answer: -1.17%

Question: Which inhibition does the source give for `COc1ccc(S[C@]2(C(=O)N(C)C)CC(=O)N(c3ccc(OC)cc3)[C@@H]2c2ccc(OC)cc2)cc1` here?
Answer: 2.01%

Question: For `Cn1c(=O)c2c(ncn2CC(=O)N2CCN(c3ccccc3)CC2)n(C)c1=O`, which inhibition is on record?
Answer: -2.46%
